Test results taken from PMC11062922 (Nature Chemical Biology, 2023).
Where two headings read alike, the source gives them in different places.

Key:
Design in all cases: species or system human, MV4-11 + K-562 + COLO205 + SK-N-BE2 + OVCAR-8
AURKA = conditions: read-out: apparent Kd; compound concentrations: 100 nM and 1000 nM (sheet 'Samples'), CATDS: 4.2728158523190798E-2; n = 1
AURKB = conditions: read-out: apparent Kd, n = 1
BUB1 = conditions: read-out: apparent Kd; compound concentrations: 100 nM and 1000 nM (sheet 'Samples'), CATDS: 4.7022132934679002E-2; n = 1
CSNK1D = conditions: read-out: apparent Kd; compound concentrations: 100 nM and 1000 nM (sheet 'Samples'), CATDS: 5.89125677268394E-2; n = 1
CSNK1E = conditions: read-out: apparent Kd; compound concentrations: 100 nM and 1000 nM (sheet 'Samples'), CATDS: 4.0450014161249097E-2; n = 1
DDR1 = conditions: read-out: apparent Kd; compound concentrations: 100 nM and 1000 nM (sheet 'Samples'), CATDS: 6.5674707070784599E-2; n = 1
DDR2 = conditions: read-out: apparent Kd; compound concentrations: 100 nM and 1000 nM (sheet 'Samples'), CATDS: 3.7339921381228602E-2; n = 1
EPHB6 = conditions: read-out: apparent Kd; compound concentrations: 100 nM and 1000 nM (sheet 'Samples'), CATDS: 3.6673450698806898E-2; n = 1
FLT3 = conditions: read-out: apparent Kd; compound concentrations: 100 nM and 1000 nM (sheet 'Samples'), CATDS: 0.27087793421716799; n = 1
FLT4 = conditions: read-out: apparent Kd; compound concentrations: 100 nM and 1000 nM (sheet 'Samples'), CATDS: 4.30316479834668E-2; n = 1
GAK = conditions: read-out: apparent Kd; compound concentrations: 100 nM and 1000 nM (sheet 'Samples'), CATDS: 7.8479207153445404E-2; n = 1
LIMK2 = conditions: read-out: apparent Kd; compound concentrations: 100 nM and 1000 nM (sheet 'Samples'), CATDS: 3.6080783188173302E-2; n = 1
NQO2 = conditions: read-out: apparent Kd; compound concentrations: 100 nM and 1000 nM (sheet 'Samples'), CATDS: 0.178299559019577; n = 1
PDGFRB = conditions: read-out: apparent Kd; compound concentrations: 100 nM and 1000 nM (sheet 'Samples'), CATDS: 5.3358090976632598E-2; n = 1
RET = conditions: read-out: apparent Kd; compound concentrations: 100 nM and 1000 nM (sheet 'Samples'), CATDS: 0.111645797001171; n = 1
RIPK2 = conditions: read-out: apparent Kd; compound concentrations: 100 nM and 1000 nM (sheet 'Samples'), CATDS: 3.9651452900350902E-2; n = 1
RIPK3 = conditions: read-out: apparent Kd; compound concentrations: 100 nM and 1000 nM (sheet 'Samples'), CATDS: 3.2567224991893698E-2; n = 1
SIK2 = conditions: read-out: apparent Kd; compound concentrations: 100 nM and 1000 nM (sheet 'Samples'), CATDS: 4.1786415024185397E-2; n = 1
TGFBR1 = conditions: read-out: apparent Kd; compound concentrations: 100 nM and 1000 nM (sheet 'Samples'), CATDS: 3.3015845196466199E-2; n = 1
TGFBR2 = conditions: read-out: apparent Kd; compound concentrations: 100 nM and 1000 nM (sheet 'Samples'), CATDS: 3.2296969977490597E-2; n = 1
TNK1 = conditions: read-out: apparent Kd; compound concentrations: 100 nM and 1000 nM (sheet 'Samples'), CATDS: 4.85220574572469E-2; n = 1
AXL = conditions: read-out: apparent Kd; compound concentrations:100 nM and 1000 nM (sheet 'Samples'); n = 1
EIF2AK1 = conditions: read-out: apparent Kd; compound concentrations:100 nM and 1000 nM (sheet 'Samples'); n = 1
BMPR2 = conditions: read-out: apparent Kd; compound concentrations:100 nM and 1000 nM (sheet 'Samples'); n = 1
JAK2 = conditions: read-out: apparent Kd; compound concentrations:100 nM and 1000 nM (sheet 'Samples'); n = 1
PRKX = conditions: read-out: apparent Kd; compound concentrations:100 nM and 1000 nM (sheet 'Samples'); n = 1
ROCK2 = conditions: read-out: apparent Kd; compound concentrations:100 nM and 1000 nM (sheet 'Samples'); n = 1
CDC42BPB = conditions: read-out: apparent Kd; compound concentrations:100 nM and 1000 nM (sheet 'Samples'); n = 1
CDC42BPG = conditions: read-out: apparent Kd; compound concentrations:100 nM and 1000 nM (sheet 'Samples'); n = 1
PKN1 = conditions: read-out: apparent Kd; compound concentrations:100 nM and 1000 nM (sheet 'Samples'); n = 1
PRKACA = conditions: read-out: apparent Kd; compound concentrations:100 nM and 1000 nM (sheet 'Samples'); n = 1
PRKACB = conditions: read-out: apparent Kd; compound concentrations:100 nM and 1000 nM (sheet 'Samples'); n = 1
PRKG1 = conditions: read-out: apparent Kd; compound concentrations:100 nM and 1000 nM (sheet 'Samples'); n = 1
ROCK1 = conditions: read-out: apparent Kd; compound concentrations:100 nM and 1000 nM (sheet 'Samples'); n = 1
STK26 = conditions: read-out: apparent Kd; compound concentrations:100 nM and 1000 nM (sheet 'Samples'); n = 1

For `CCCCc1nn2ncccc2c1-c1ccnc(Nc2ccc(N3CCN(C)CC3)cc2)n1` [GW684941X], the potency estimated from few doses (AURKA) was 853 nM, the potency estimated from few doses (AURKB; compound concentrations: 100 nM and 1000 nM (sheet 'Samples'), CATDS: 4.3580096723042298E-2) was 809 nM and the potency estimated from few doses (BUB1) was 667 nM. For the same molecule, the potency estimated from few doses (CSNK1D) was 400 nM, the potency estimated from few doses (CSNK1E) was 993 nM and the potency estimated from few doses (DDR1) was 320 nM. It also gave a potency estimated from few doses (DDR2) of 1270 nM, a potency estimated from few doses (EPHB6) of 1340 nM and a potency estimated from few doses (FLT3) of 32.5 nM. It also gave a potency estimated from few doses (FLT4) of 837 nM, a potency estimated from few doses (GAK) of 227 nM and a potency estimated from few doses (LIMK2) of 1420 nM. It also gave a potency estimated from few doses (NQO2) of 58.6 nM, a potency estimated from few doses (PDGFRB) of 496 nM and a potency estimated from few doses (RET) of 122 nM. The potency estimated from few doses (RIPK2) was 1050 nM, the potency estimated from few doses (RIPK3) was 2080 nM and the potency estimated from few doses (SIK2) was 906 nM. It also gave a potency estimated from few doses (TGFBR1) of 1970 nM, a potency estimated from few doses (TGFBR2) of 2150 nM and a potency estimated from few doses (TNK1) of 618 nM.
For `Cc1cccc(CC(=O)N2CCc3c2ccc(-c2cn(C)c4ncnc(N)c24)c3F)n1` [GSK2656157], the potency estimated from few doses (AXL) was 503 nM and the potency estimated from few doses (EIF2AK1) was 751 nM.
Molecule `CC1=C(C(=O)Nc2ccc3[nH]ncc3c2)C(c2ccc3ccccc3c2)CC(=O)N1` (centres unmarked) [GSK270822A] has a potency estimated from few doses (BMPR2) of 2080 nM, a potency estimated from few doses (JAK2) of 754 nM and a potency estimated from few doses (PRKX) of 1630 nM. The potency estimated from few doses (ROCK2) was 67.9 nM.
In the case of `CC(C)NCC(Cc1ccccc1)NC(=O)c1cc(Br)c(-c2ccnc3[nH]ccc23)s1.CC(C)NCC(Cc1ccccc1)NC(=O)c1cc(Br)c(-c2ccnc3[nH]ccc23)s1.Cl.Cl` (centres unmarked) [GSK1383281A], the potency estimated from few doses (AURKB; compound concentrations:100 nM and 1000 nM (sheet 'Samples')) is reported as 950 nM, the potency estimated from few doses (CDC42BPB) is reported as 1320 nM and the potency estimated from few doses (CDC42BPG) is reported as 1360 nM. The potency estimated from few doses (PKN1) was 840 nM, the potency estimated from few doses (PRKACA) was 70.2 nM and the potency estimated from few doses (PRKACB) was 102 nM. For the same molecule, the potency estimated from few doses (PRKG1) was 13.6 nM, the potency estimated from few doses (PRKX) was 1100 nM and the potency estimated from few doses (ROCK1) was 43.1 nM. For the same molecule, the potency estimated from few doses (ROCK2) was 48 nM and the potency estimated from few doses (STK26) was 1940 nM.
